Measurements taken from ChEMBL document CHEMBL1201862, “PubChem BioAssay data set” (2004).
Screen size: about 58,000 sequences; about 3,500 (6%) were called active. Cut-off read from the data, not from the text of the source: active = GI50 up to about 1.1 µM and inactive = higher. Only a sample is shown. Measured potencies and affinities stand elsewhere.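 48-hour exposure; five concentrations; linearly interpolated endpoints. At the GI50, growth is halved.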

test system: SN12C; test: NCI tumour cell line growth inhibition, 48 h

“[Bis(aminomethyl)pentamethylenesilane]dichloropaltinum(II), CHEMBL2146202” and “[Bis(aminomethyl)pentamethylenesilane]tetrachloropaltinum(IV), CHEMBL2146204” are within 1.5-fold of each other in GI50: 1.87 µM for the first, 2 µM for the second.

Compared with “[Bis(aminomethyl)tetramethylenesilane]tetrachloropaltinum(IV), CHEMBL2146189”, “cis-Bis[[(trimethylsilyl)methyl]amino]tetrachloroplatinum(IV), CHEMBL2146191” is 5-fold higher in GI50: 2.64 µM for the first, 13.1 µM for the second.

First: [Bis(aminomethyl)dimethylsilane]tetrachloroplatinum(IV), CHEMBL2146190
Second: mu-(1,7-nanodiamine-N,N')bis-(cis-aminedichloroplatimum (II)), CHEMBL2146215
The GI50 of the first is 22-fold higher: 8.45 µM for the first, 0.387 µM for the second.

“[Bis(aminomethyl)tetramethylenesilane]dichloropaltinum(II), CHEMBL2146205” and “[Bis(aminomethyl)dimethylsilane]dichloroplatinum (II), CHEMBL2146201” are within 1.5-fold of each other in GI50: 23.9 µM for the first, 32.4 µM for the second.

Going from “[Bis(aminomethyl)diethylsilane]tetrachloroplatinum(IV), CHEMBL2146203” to “[Bis(aminomethyl)ethylmethylsilane]tetrachloroplatinum(IV), CHEMBL2146192”, the GI50 rises from 2.34 µM to 4.25 µM (1.8-fold).

Substance CISPLATIN, CHEMBL11359 has a GI50 of 4.83 µM.
